Test [1] is described as follows: E. coli DRC41 culture turbidity changes, primary screen, E. coli filamentation inducer project, strain DRC41, OD650, 48 h (AID 1152).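 Further: E. coli MC1000 strain DRC41 lacking acrAB efflux pump and sulA.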 Particulars: E. coli DRC41 (acrAB sulA), higher = more signal, called active from +8 up or from −8 down.
A short description of test [2]: small-molecule binders of probe aLefty1, primary screen, biochemical, small-molecule microarray, 635/667 nm fluorescence (AID 1153).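 Further: score merges spot fluorescence with signal-to-noise ratio from the scanned slide images.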 Particulars: higher = more signal.
Test [3] is described as follows: PSAC antagonists in infected red cells, primary screen, cell-based, P. falciparum Indochina, OD700, 1 h (AID 1154). Particulars: P. falciparum Indochina infected RBC osmotic lysis, higher = more signal, called active from +8 up or from −8 down.
Test [4] can be described thus: PSAC antagonists in infected red cells, primary screen, cell-based, P. falciparum Indochina, OD700, 2 h (AID 1155).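 Further: lysis reports solute entry through the parasite surface anion channel PSAC; channel blockers reduce lysis of infected cells.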 Particulars: P. falciparum Indochina infected erythrocytes, osmotic lysis OD700; higher = more signal, called active from +8 up or from −8 down.
Test [5] is described as follows: osmotic lysis modulators in infected erythrocytes, primary screen, PSAC antagonist project, cell-based, P. falciparum Indochina, OD700, 3 h (AID 1156). The settings on record: higher = more signal, called active from +8 up or from −8 down.
Test [6] is described as follows: PSAC antagonists in infected red cells, primary screen, cell-based, P. falciparum Indochina, OD700, 18 h (AID 1157). Particulars: P. falciparum Indochina infected erythrocytes, osmotic lysis OD700, 18 h; higher = more signal, called active from +8 up or from −8 down.
Test [7] can be described thus: modulators of S6 phosphorylation in cells, primary screen, cell-based, A549, cytoblot, luminescence, serum-stimulated (AID 1158).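 Further: serum-stimulated A549 lung adenocarcinoma cells; signal is phosphorylated S6 detected by cytoblot immunostaining with HRP secondary.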 The settings on record: A549 phospho-S6 cytoblot, 5 h, higher = more signal.
The target of test [8] is NADPH oxidase 2 (Homo sapiens) (UniProt P04839). Kind of test: NOX2-dependent H2O2 signal modulators, primary screen, NOX inhibitor project, cell-based, HEK293-NOX2, PMA-stimulated, Amplex Red fluorescence (AID 1159). Further: test concentration not given here. The settings on record: 45 min, higher = more signal, called active from +8 up or from −8 down.
The target in test [9] is NADPH oxidase 4 (Homo sapiens) (UniProt Q9NPH5). As to the kind of experiment: NOX4-dependent H2O2 signal modulators, primary screen, NOX inhibitor project, cell-based, HEK293-NOX4, tetracycline-induced, Amplex Red fluorescence (AID 1160). The settings on record: 45 min, higher = more signal, called active from +8 up or from −8 down.
Test [10] concerns the target NADPH oxidase 5 (Homo sapiens) (UniProt Q96PH1). Kind of test: NOX5-dependent H2O2 signal modulators, primary screen, NOX inhibitor project, cell-based, HEK293-NOX5, Amplex Red fluorescence (AID 1161). The settings on record: HEK293-NOX5, ionomycin, 45 min, higher = more signal.
Test [11] is described as follows: A549 cell viability effects, profiling panel, calcein-AM fluorescence, 48 h, basal (AID 1162). Further: test concentration not given here. Particulars: higher = more signal.
The nature of test [12]: adipocyte viability effects, profiling panel, cell-based, 3T3-L1 adipocytes, calcein-AM fluorescence, 48 h, basal (AID 1163). Further: test concentration not given here. The settings on record: 3T3-L1 adipocytes viability, higher = more signal.
Test [13] can be described thus: HepG2 cell viability effects, profiling panel, calcein-AM fluorescence, 48 h, basal (AID 1164). Further: test concentration not given here. The settings on record: higher = more signal.
Test [14] in a line: MM1S cell viability effects, profiling panel, calcein-AM fluorescence, 48 h, basal (AID 1165).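 Further: viability of MM1S multiple myeloma cells under basal unstimulated conditions; test concentration not given here.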 The settings on record: higher = more signal.
The nature of test [15]: basal RPMI8226 viability, no added stimulus, profiling panel, cell-based, calcein-AM fluorescence, 48 h, PK04 Diversity Set (AID 1166).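 Further: cells grown under basal conditions without added stimulus; test concentration not given here.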 Particulars: RPMI8226 myeloma viability, higher = more signal.
Test [16] in a line: basal HepG2 mitochondrial membrane potential changes, profiling panel, cell-based, JC-1 fluorescence, 24 h, 100 nL compound (AID 1167). Further: test concentration not given here. Particulars: higher = more signal.
Test [17] in a line: basal 3T3-L1 adipocyte mitochondrial potential changes, profiling panel, cell-based, JC-1 fluorescence, 3T3-L1 adipocytes, 24 h, 100 nL compound (AID 1168). Further: test concentration not given here. The settings on record: JC-1 mitochondrial fluorescence, higher = more signal, called active from +8 up or from −8 down.
Test [18] can be described thus: basal RPMI8226 mitochondrial membrane potential changes, profiling panel, cell-based, JC-1 fluorescence, 24 h, 100 nL compound (AID 1169). Further: test concentration not given here. The settings on record: RPMI8226 myeloma, JC-1 mitochondrial potential fluorescence, higher = more signal.
The nature of test [19]: basal MM1S mitochondrial membrane potential changes, profiling panel, cell-based, JC-1 fluorescence, 24 h, 100 nL compound (AID 1170). Further: test concentration not given here. The settings on record: higher = more signal.
The nature of test [20]: A549 lung cancer cell viability effects, profiling panel, resazurin fluorescence, 24 h, PK04 Diversity Set (AID 1171). Further: test concentration not given here. Particulars: higher = more signal, called active from +8 up or from −8 down. Background: Resazurin is reduced to fluorescent resorufin, in cell work by metabolically active cells.

Calls of active or inactive are those of the source.

This is an account of results in PubChem BioAssay.

Chain of NADPH oxidase 2 (Homo sapiens) (P04839 whole entry, looked up): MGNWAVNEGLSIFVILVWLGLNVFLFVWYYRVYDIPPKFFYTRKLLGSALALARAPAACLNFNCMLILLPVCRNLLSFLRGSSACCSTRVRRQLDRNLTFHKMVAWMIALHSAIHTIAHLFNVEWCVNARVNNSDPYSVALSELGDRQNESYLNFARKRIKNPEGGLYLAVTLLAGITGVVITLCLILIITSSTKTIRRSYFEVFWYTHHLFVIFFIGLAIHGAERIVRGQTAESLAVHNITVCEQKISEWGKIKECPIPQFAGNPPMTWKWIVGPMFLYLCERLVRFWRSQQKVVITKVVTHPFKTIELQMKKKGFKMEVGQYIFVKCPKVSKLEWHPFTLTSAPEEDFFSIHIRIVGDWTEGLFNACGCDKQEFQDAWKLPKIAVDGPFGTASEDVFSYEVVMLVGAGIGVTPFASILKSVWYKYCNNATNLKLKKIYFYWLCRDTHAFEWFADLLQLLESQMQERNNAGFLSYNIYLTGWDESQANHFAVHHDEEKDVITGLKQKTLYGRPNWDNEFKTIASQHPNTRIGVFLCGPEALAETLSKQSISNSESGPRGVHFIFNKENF
Chain of NADPH oxidase 4 (Homo sapiens) (Q9NPH5 whole entry, looked up): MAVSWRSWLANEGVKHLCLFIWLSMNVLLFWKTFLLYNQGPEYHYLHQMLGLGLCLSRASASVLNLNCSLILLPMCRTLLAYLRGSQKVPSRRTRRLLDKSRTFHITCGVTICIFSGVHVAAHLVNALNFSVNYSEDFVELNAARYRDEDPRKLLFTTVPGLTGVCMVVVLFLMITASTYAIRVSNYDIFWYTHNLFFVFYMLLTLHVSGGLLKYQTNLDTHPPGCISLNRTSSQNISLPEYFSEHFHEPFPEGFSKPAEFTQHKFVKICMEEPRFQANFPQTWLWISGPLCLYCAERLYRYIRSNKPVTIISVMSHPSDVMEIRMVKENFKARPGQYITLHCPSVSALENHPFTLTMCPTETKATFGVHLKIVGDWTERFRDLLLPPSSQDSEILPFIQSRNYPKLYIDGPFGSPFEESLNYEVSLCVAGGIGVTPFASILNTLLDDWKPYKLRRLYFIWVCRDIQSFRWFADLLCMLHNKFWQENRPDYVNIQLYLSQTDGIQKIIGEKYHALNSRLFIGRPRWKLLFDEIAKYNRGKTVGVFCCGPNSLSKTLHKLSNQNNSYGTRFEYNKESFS
Chain of NADPH oxidase 5 (Homo sapiens) (Q96PH1 whole entry, looked up): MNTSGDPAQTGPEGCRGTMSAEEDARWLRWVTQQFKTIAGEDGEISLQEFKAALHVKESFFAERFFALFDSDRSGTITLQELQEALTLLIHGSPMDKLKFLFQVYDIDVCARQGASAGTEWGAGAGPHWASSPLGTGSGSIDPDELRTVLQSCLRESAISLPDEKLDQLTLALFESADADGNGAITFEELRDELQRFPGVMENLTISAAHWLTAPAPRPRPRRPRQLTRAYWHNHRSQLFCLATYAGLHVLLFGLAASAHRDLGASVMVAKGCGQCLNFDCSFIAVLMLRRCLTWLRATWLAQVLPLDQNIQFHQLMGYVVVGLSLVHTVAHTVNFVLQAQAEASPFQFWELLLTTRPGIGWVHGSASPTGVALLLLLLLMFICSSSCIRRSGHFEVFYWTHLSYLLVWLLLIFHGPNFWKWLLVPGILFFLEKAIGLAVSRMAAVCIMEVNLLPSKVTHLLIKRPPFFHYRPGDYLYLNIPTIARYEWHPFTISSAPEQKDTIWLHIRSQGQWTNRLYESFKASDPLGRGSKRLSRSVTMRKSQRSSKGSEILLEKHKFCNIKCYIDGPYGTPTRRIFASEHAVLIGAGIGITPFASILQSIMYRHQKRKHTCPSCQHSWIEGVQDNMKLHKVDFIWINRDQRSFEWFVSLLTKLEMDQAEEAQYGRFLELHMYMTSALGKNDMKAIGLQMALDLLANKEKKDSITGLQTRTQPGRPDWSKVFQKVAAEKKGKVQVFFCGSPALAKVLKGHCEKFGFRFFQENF

On to `[N-]=[N+]=Nc1ccccc1[C@@H]1OC(c2ccc(OCCCO)cc2)=N[C@]1(Cc1ccccc1)C(=O)NCCN1CCOCC1`, for which the z-score in [1] was 0.146 (inactive); in test [3], 30.2 (active); in test [4], 26.5 (active); in test [5] it was 3.9 (inactive); in test [6] it was 1.92 (inactive); in test [7], 1.39. Moreover, the z-score in test [8] is -3.29 (inactive); in test [9], -1.23 (inactive); in [10] it was -2.13; in test [11], -0.975; in test [12], 1.29; in [13], -0.876. The z-score in test [14] is -2.37; in [15], -4.18; in [16], 0.153; in test [17], -0.0447 (inactive); in test [18], -1.26; in test [19], -0.469. Also, in test [20], the z-score is -0.908 (inactive). For the same compound, in test [2], the composite z-score is 0.142.

As for `O=C1[C@H]2C=C(I)[C@H](C[C@@H]2c2ccccc2)[C@@]12CO2`, the z-score is -1.76 (inactive) in test [1]; 0.613 (inactive) in [3]; 0.0069 (inactive) in test [4]; 0.402 (inactive) in test [5]; -0.0396 (inactive) in test [6]; -0.164 in test [7]. Moreover, the z-score in [8] is -0.66 (inactive); in test [9] it was 0.265 (inactive); in [10], -0.666; in [11] it was -1.3; in [12] it was -0.417; in [13], -0.382. The z-score in test [14] is -3.18; in [15] it was -3; in test [16], -1.74; in test [17], 0.789 (inactive); in test [18], -1.2; in test [19], -1.32. Moreover, the z-score in test [20] is -0.122 (inactive). The composite z-score in [2] is -0.15.

On to `COCC(=C=CC[C@H](O)c1ccccc1OCCO)C[C@H](O)COCc1ccccc1`, for which the z-score is -0.186 (inactive) in test [1]; 9.07 (active) in test [3]; 1.07 (inactive) in test [4]; 0.287 (inactive) in test [5]; 0.896 (inactive) in test [6]; -0.408 in [7]. Moreover, the z-score was 0.0204 (inactive) in [8]; -1.22 (inactive) in test [9]; -1.92 in test [10]; 0.428 in test [11]; 0.152 in test [12]; 0.024 in [13]. In addition, the z-score is -2.02 in [14]; -0.311 in test [15]; 1.37 in [16]; -0.437 (inactive) in test [17]; -0.138 in test [18]; -0.382 in [19]. Further, the z-score in [20] is 0.857 (inactive). This compound came in with a composite z-score in [2] of 0.131.

With `O=C1O[C@H](Cc2ccccc2)[C@@H]2[C@H]3C=CCCC=C3CN2[C@H]1Cc1ccc(O)cc1`, the z-score was 0.676 (inactive) in test [1]; 3.72 (inactive) in test [3]; 0.0962 (inactive) in test [4]; 0.0059 (inactive) in test [5]; 0.157 (inactive) in [6]; -0.253 in test [7]. In addition, the z-score is -2.69 (inactive) in [8]; -1.58 (inactive) in test [9]; -1.3 in test [10]; 0.405 in test [11]; -0.276 in test [12]; 0.146 in test [13]. Also, the z-score is -3.14 in [14]; -0.148 in test [15]; -2.65 in [16]; -0.639 (inactive) in [17]; -1.05 in [18]; -1.69 in [19]. The z-score in test [20] is 0.745 (inactive). Besides, the composite z-score in test [2] came out at 0.0811.

For the compound `CC(=O)c1ccc(C(O)C2C=CC3C(=O)N(c4ccccc4)C(=O)C3N2Nc2ccc(C(C)C)cc2)cc1` (stereo not given), the z-score in test [1] was -1.08 (inactive); in test [3], 12.7 (active); in test [4], 3.03 (inactive); in test [5], 1.42 (inactive); in [6] it was 1.47 (inactive); in test [7] it was -0.617. The z-score in test [8] is -1.6 (inactive); in [9] it was -1.6 (inactive); in test [10] it was -2.08; in [11], -0.301; in test [12], -1.69; in test [13] it was 0.123. Besides, the z-score was -1.1 in test [14]; -0.994 in test [15]; -2.03 in [16]; -1.56 (inactive) in [17]; -0.293 in test [18]; -1.29 in test [19]. Besides, in test [20], the z-score is -0.532 (inactive). This compound also yielded a composite z-score in test [2] of 0.281.

On to `COc1ccc([Si](C)(C)[C@H]2[C@H](CCO)O[C@@]3(C(=O)N(Cc4ccc(NC(=O)[C@H](C)O)cc4)c4ccccc43)[C@@H]2C)cc1`, for which the z-score in test [1] was 0.0546 (inactive); in test [3], 29.9 (active); in [4], 25.8 (active); in test [5], 2.52 (inactive); in test [6], 2.46 (inactive); in [7] it was 1.27. Moreover, the z-score was 0.25 (inactive) in test [8]; 1.39 (inactive) in [9]; -0.66 in test [10]; -3.33 in test [11]; 1.36 in test [12]; -4.58 in test [13]. Further, the z-score is -2.64 in test [14]; -4.47 in test [15]; -2.19 in [16]; 0.843 (inactive) in [17]; -1.11 in test [18]; -2.31 in test [19]. In addition, the z-score in [20] was -5.03 (inactive). This compound also returned a composite z-score in [2] of -0.0984.

In the case of `CCOC(=O)C1=CC[C@@H](c2ccc(OC)cc2)N(S(=O)(=O)c2ccc(C)cc2)[C@H]1CC`, the z-score in [1] is 0.938 (inactive); in test [3], 2.22 (inactive); in test [4], -0.258 (inactive); in test [5], -1.07 (inactive); in [6] it was -1.62 (inactive); in test [7], 1.27. Moreover, the z-score in [8] was 0.0165 (inactive); in [9], -0.911 (inactive); in test [10], 0.209; in test [11], 0.33; in test [12], 0.815; in test [13] it was 0.945. Moreover, the z-score was -1.25 in test [14]; -1.45 in test [15]; 5.4 in [16]; 1.53 (inactive) in test [17]; -0.301 in test [18]; -1.99 in test [19]. Also, in test [20], the z-score was 0.198 (inactive). This compound also returned a composite z-score in test [2] of -0.0018.

For the compound `O=C1[C@H]2C=C(I)[C@H](C[C@@H]2OCCCCCCO)[C@@]12CO2`, the z-score in test [1] is -1.02 (inactive); in [3] it was 5.11 (inactive); in [4], 0.713 (inactive); in test [5] it was 0.487 (inactive); in [6] it was 0.035 (inactive); in test [7], -0.251. Further, the z-score in [8] was -0.212 (inactive); in test [9] it was 0.645 (inactive); in test [10], -1.22; in [11], 0.249; in test [12], -0.0741; in [13], -0.394. The z-score in test [14] was -1.22; in [15] it was -0.273; in test [16] it was -1.58; in [17] it was 0.0285 (inactive); in test [18] it was -0.264; in test [19] it was -0.571. For the same compound, in test [20], the z-score was 0.339 (inactive). In test [2], this compound gave a composite z-score of 0.0834.

In the case of `COCCOC(=O)N1C(=O)[C@@]2(c3cc(C#CCC(C(=O)OC)C(=O)OC)ccc31)[C@H](C(=O)Nc1nc3ccccc3s1)[C@H]1C(=O)O[C@H](c3ccccc3)[C@H](c3ccccc3)N1[C@@H]2c1ccc(OCCO)cc1`, the z-score in test [1] was 0.836 (inactive); in test [3], 5.5 (inactive); in test [4], 1.77 (inactive); in [5] it was 0.832 (inactive); in test [6], 1.39 (inactive); in test [7] it was -0.265. The z-score in test [8] was 1.75 (inactive); in test [9], 1.03 (inactive); in [10], 1.33; in [11] it was 0.4; in [12], 0.502; in [13], 0.593. In addition, the z-score is -0.733 in test [14]; 0.427 in [15]; -3.27 in [16]; 1.05 (inactive) in test [17]; -0.708 in test [18]; 0.327 in test [19]. Also, the z-score in test [20] was 1.42 (inactive). Further, in test [2], the composite z-score is 0.529.
